Data on 58 compounds can be found in PubChem BioAssay AID463173 (ICCB-Longwood Screening Facility, Harvard Medical School, 2010).

About 1,700 (3.3%) of roughly 52,000 compounds were called active. The full list was thinned out, with actives kept by preference. A number with no mark means an inactive call. No stated cut-off is given here; in the data, active means survival mostly below about 52% (no sharp cut-off); inactive means mostly above about 56%.

The test system of this assay is Wild type. Briefly: growth inhibition of S. aureus wild type versus tarO mutant, primary screen, teichoic acid synthesis inhibitors, RN4220, OD600 (AID 463173). Conditions: S. aureus RN4220 wild type/DeltatarO growth, OD600, 18 h, hits give low values, screened at 18.75 µg/mL (by protocol).
Regarding `CC(C)N(C(=O)Cn1cc(SCC(=O)Nc2ccccc2C(F)(F)F)c2ccccc21)C(C)C`, the survival was 105%. The figure for `COc1cccc(NC(=O)CSc2nc3ccccc3nc2N2CCOCC2)c1` is 67%. `Cc1ccc(NC(c2nnc(-c3ccccc3)o2)c2ccccc2F)c(Cl)c1` (stereo not drawn): the survival was 91%. The figure for `CCCCOc1ccc(C(=O)NCCS(=O)(=O)N2CCN(c3ccc(F)cc3)CC2)cc1` is 65%; for `N=c1n(CCN2CCCCC2)c2ccccc2n1CC(O)COc1ccccc1` (stereo not drawn) it is 144%; for `CC(C)(C)c1cn2ccc3ccccc3c2n1` it is 113%. The figure for `C=CCN(CC=C)C(=O)C1CCN(Cc2cc(Br)c(O)c(OC)c2)CC1` is 98%; for `Cc1oc(-c2ccc(Cl)cc2)nc1CN1CCCC(C(=O)NCCc2ccccc2)C1` (stereo not drawn) it is 29%; for `CCOc1ccc(-c2c(C)nn3c(C)c(C(=O)NCC(C)c4ccccc4)cnc23)cc1OCC` (stereo not drawn) it is 72%.

On to `Cc1ccc(C(=O)CSc2nc(-c3ccccc3)nc3c2CCCC3)cc1`, for which the survival is 55%. The figure for `O=C(NCC(c1ccco1)S(=O)(=O)c1ccc(Cl)cc1)c1ccc(C(F)(F)F)cc1` (stereo not drawn) is -1% (active); for `COc1cccc(CNC(=O)c2ccc3c(c2)N(Cc2ccc(F)cc2Cl)C(=O)c2ccccc2S3)c1` it is 19%. For `CC1CCc2c(sc3nc(SCC(=O)Nc4c[nH]c(=O)[nH]c4=O)[nH]c(=O)c23)C1` (stereo not drawn), the survival was 107%. Take `CC(=O)c1cccc(NC(=O)[C@H](Cc2ccccc2)N2Cc3ccccc3C2=O)c1`: the survival was 81%. On to `CCOc1ccccc1-c1nc(=S)[nH][nH]1`, for which the survival is 110%. For `CCn1ccc2c(OCC(=O)Nc3ccc(OC)cc3OC)cccc2c1=O`, the survival is -3% (active). The same measure for `CCN1CCN(c2cc(C)c3cc(NC(=O)c4ccc(OC)c(OC)c4)ccc3n2)CC1`: 65%; for `COc1ccccc1Cn1cc(C(=O)c2ccccc2)c(=O)c2cc(OC)c(OC)cc21`: 10% (active); for `COc1ccc(-n2ccnc(NCCc3ccc(Cl)cc3)c2=O)cc1OC`: 47%. As for `c1ccc(-c2nc(N3CCCCC3)c3ccccc3n2)cc1`, the survival was 130%. Regarding `CC(=O)c1ccc(NC(=O)CC2Nc3cccc4cccc(c34)NC2=O)cc1` (stereo not drawn), the survival is 96%. Consider `CCOC(=O)c1ccc(NC(=O)c2ccc(-c3cccc(Cl)c3C)o2)cc1`, for which the survival is 59%.

With `COc1ccc(CNC(=O)c2cc3cc4ccc(C)cc4nc3o2)cc1`, the survival was 88%. The figure for `COc1ccc(-c2nc3ccccc3n2Cc2ccc(Cl)cc2)cc1` is 4% (active). The figure for `Cc1ccccc1C(=O)Nc1cccc(C(=O)OCc2cc(=O)n3ccsc3n2)c1` is 64%; for `CCCCNC(=O)C1CCN(c2nc3ccccc3nc2C(F)(F)F)CC1` it is 82%; for `O=C(NCCN1CCOCC1)N1CCNC1=O` it is 110%. Consider `O=C(CN1C(=O)c2ccccc2Sc2ccc(C(=O)N3CCOCC3)cc21)Nc1ccc(Cl)cc1F`, for which the survival is 73%. The same measure for `Cc1ccc(-c2nc(-c3cccs3)c(-c3cccs3)[nH]2)cc1`: 76%.

For the compound `CC(C)CC(NC(=O)C1CCCCC1)C(=O)Nc1cccc(C(F)(F)F)c1` (stereo not drawn), the survival is 64%. As for `CCCNC(=O)CN1CCN(c2ccc(NC(=O)c3ccc(OC)cc3)cc2C(=O)O)CC1`, the survival was 87%. As to `COc1ccc(C(=O)N(Cc2ccc(N(C)C)cc2)Cc2ccco2)cc1Cl`, the survival was 81%.

For the compound `Cc1sc2nc(SCC(=O)N(CCO)CCO)n(C3CCCCC3)c(=O)c2c1C`, the survival was 106%. For `CC(C)OCCCn1c(=O)c2ccccc2n2c(-c3cc(Cl)ccc3O)nnc12`, the survival is 94%. The figure for `CCOc1ccc(NC(=O)c2oc3ccccc3c2NC(=O)C(C)Oc2ccccc2)cc1` (stereo not drawn) is 94%; for `O=C(Nc1ccc(O)c(-c2nc3ccccc3o2)c1)c1ccc(Br)cc1` it is 88%. As to `CCN(CC)S(=O)(=O)N1CCN(S(=O)(=O)N2CCOCC2)CC1`, the survival was 118%. On to `Cn1nnnc1SCCNCc1ccccc1OCc1ccc(Cl)cc1Cl`, for which the survival was 56%.

`COc1cc(C2N=C(N)Nc3nc4ccccc4n32)ccc1OCCC(C)C` (stereo not drawn): the survival is 85%. As for `COc1ccccc1NS(=O)(=O)c1cn(C)c(C)n1`, the survival is 10% (active). As to `Cc1ccc(NS(=O)(=O)c2ccc3c(c2)NC(=O)CCS3)c(Br)c1`, the survival is -3% (active). The same measure for `Cc1nn(C(=O)c2ccccc2)c(C)c1Sc1ccc(Cl)cc1`: 6% (active). As for `O=C(CSc1ncc2c(n1)-c1ccccc1N(Cc1ccccc1)S2(=O)=O)Nc1ccccc1`, the survival was -6% (active). As for `Oc1c(C(c2ccc(Cl)cc2)N2CCC3(CC2)OCCO3)sc2nc(-c3ccco3)nn12` (stereo not drawn), the survival was 0% (active). The figure for `Cc1ccc(CN2C(=O)c3ccccc3Sc3ccc(C(=O)NCc4ccco4)cc32)cc1` is 55%; for `CCCC(=O)Nc1cc(-c2nnc3c4ccccc4c(C)nn23)ccc1C` it is 72%; for `CCc1ccc(CNC(=O)c2cc3cc(S(=O)(=O)N4CCCCC4)ccc3n2C)cc1` it is 47%. The same measure for `CCOCCc1nn2c(=O)cc(COC(=O)Cc3ccccc3)nc2s1`: -1% (active); for `CC1CCCN(Cc2c(O)ccc3c(=O)c(-c4ccc(Cl)cc4)c(C(F)(F)F)oc23)C1` (stereo not drawn): 71%.

Regarding `CCN1CCN(c2csc3ccc(Br)cc3c2=O)CC1`, the survival was 83%. Turning to `CC1=C(C(=O)Nc2ccc(C)cc2C)C(c2cccs2)n2nc(SCc3ccccc3Cl)nc2N1` (stereo not drawn), the survival is 76%.

On to `COc1ccc(Cl)cc1NC(=O)C(C)N1Cc2ccccc2C1=O` (stereo not drawn), for which the survival is 85%. The figure for `COc1cc2nc(NC(=O)c3ccc(S(=O)(=O)N4CCOCC4)cc3)sc2cc1OC` is 79%; for `COc1ccc(Nc2ncnc3c2cnn3-c2ccc(C)cc2)cc1Cl` it is 133%; for `Cc1ccc(NC(=O)CN2C(=O)CSc3ccc(S(=O)(=O)N4CCCC4)cc32)cc1F` it is 99%. The same measure for `Cc1ccc2c(c1)-c1nc(-c3ccccc3)cc(-c3ccccc3)c1CO2`: 79%; for `COc1ccc(-c2cc(NCc3ccc(F)cc3)n3cnnc3n2)cc1`: 72%; for `CCC(C)S(=O)(=O)c1oc(-c2cccs2)nc1S(=O)(=O)c1ccccc1` (stereo not drawn): 16%.
